This is an account of results in PubChem BioAssay (EPA / NIEHS).

More than one record can exist for a structure, and the calls need not agree. Activity calls are given as the source filed them. Rule for the calls: active = hit-call score of the fitted dose curve at least 0.9, where 1 is the maximum; inactive = score below 0.9.

Read-out in one assay: Plasminogen activator inhibitor-1 (PAI1), SERPINE1 (gene 5054)
Put plainly: BSK_BE3C_PAI1: BioMAP Diversity Plus: BE3C Assay for Plasminogen activator inhibitor-1 (PAI1) Biomarker Activity (AID 2283037). The following applies: primary human bronchial epithelial cells; actives raise or lower the signal. The method, boiled down:
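PAI-1 biomarker levels in treated human bronchial epithelial cells are determined by ELISA at 24 h. Both increases and decreases relative to DMSO are fitted.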
With `N#CN`, the result was inactive.

As to `CC1(c2ccc(Oc3ccccc3)cc2)OC(=O)N(Nc2ccccc2)C1=O` (centres undefined), the result was inactive.

Take `CCCN(CCC)c1c([N+](=O)[O-])cc(C(F)(F)F)cc1[N+](=O)[O-]`: the result was inactive.

For the compound `COc1cc(OC)nc(NC(=O)NS(=O)(=O)c2cc(NC=O)ccc2C(=O)N(C)C)n1`, the outcome was inactive.

Turning to `O=S(=O)(O)C(F)(F)C(F)(F)C(F)(F)C(F)(F)C(F)(F)C(F)(F)C(F)(F)C(F)(F)F`, the result was inactive.

Broadly, the AC50 is the concentration at which the activity in the assay is half-maximal. For `N#Cc1c(Cl)c(Cl)c(Cl)c(C#N)c1Cl`, the AC50 was 2.5 µM (active).

For the compound `O=[N+]([O-])c1c(Cl)c(Cl)c(Cl)c(Cl)c1Cl`, the result was inactive.

Read-out in the next assay: urokinase plasminogen activator (uPA), PLAU (gene 5328)
Put plainly: BSK_BE3C_uPA: BioMAP Diversity Plus: BE3C Assay for urokinase plasminogen activator (uPA) Biomarker Activity (AID 2283038).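 For outcome: uPA protein level quantified by ELISA in cell cultures; uPA read one day after compound addition.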 The following applies: primary human bronchial epithelial cells; actives raise or lower the signal. The method, boiled down:
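ELISA read-out of uPA in human lung primary bronchial epithelial cultures, 24 h post-dosing. Gain or loss of signal fitted bidirectionally relative to DMSO baseline; cytotoxicity checked in parallel cultures via SRB total protein stain.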
Take `O=C(O)C(F)(F)C(F)(F)C(F)(F)C(F)(F)C(F)(F)C(F)(F)C(F)(F)F`: the outcome was inactive.

For the compound `COP(=O)(OC)OC=C(Cl)Cl`, the outcome was inactive.

With `COP(=S)(OC)Oc1ccc([N+](=O)[O-])cc1`, the result was inactive.

On to `O=C(NC(=O)c1c(F)cccc1F)Nc1ccc(OC(F)(F)C(F)OC(F)(F)F)c(Cl)c1` (centres undefined), for which the result was inactive.

On to `CCc1ccc(C(=O)NN(C(=O)c2cc(C)cc(C)c2)C(C)(C)C)cc1`, for which the outcome was inactive.

For `COC(=O)c1ccccc1S(=O)(=O)NC(=O)N(C)c1nc(C)nc(OC)n1`, the result was inactive.

For `COC(=O)c1ccccc1CS(=O)(=O)NC(=O)Nc1nc(OC)cc(OC)n1`, the result was inactive.

As for `O=C(O)CCCOc1ccc(Cl)cc1Cl`, the result was inactive.

Regarding `O=[N+]([O-])/N=C1\NCCN1Cc1ccc(Cl)nc1`, the result was inactive.

Turning to `Cc1[nH]c(=O)n(C(C)(C)C)c(=O)c1Cl`, the outcome was inactive.

For `CC(C)(C)C(O)C(Oc1ccc(Cl)cc1)n1cncn1` (centres undefined), the outcome was inactive.

For the compound `CCOCN(C(=O)CCl)c1c(C)cccc1CC`, the result was inactive.

As to `[2H]C1([2H])[n+]2ccccc2-c2cccc[n+]2C1([2H])[2H]`, the result was inactive.

Regarding `CCOc1nc(NC)nc(NC(=O)NS(=O)(=O)c2ccccc2C(=O)OC)n1`, the outcome was inactive.

`Cc1cc(C)nc(NC(=O)NS(=O)(=O)c2ccccc2C(=O)OC2COC2)n1`: the outcome was inactive.

In the case of `COc1nn(CSP(=S)(OC)OC)c(=O)s1`, the result was inactive.

In the case of `Oc1ccc(Cl)cc1Cc1ccccc1`, the AC50 is 36.3 µM (active) [middle of 7 runs].

As for `CCOC1Oc2ccc(OS(C)(=O)=O)cc2C1(C)C` (centres undefined), the AC50 is 26.5 µM (active).

Take `ClC1C(Cl)C(Cl)C(Cl)C(Cl)C1Cl` (centres undefined): the outcome was inactive.

In the case of `N#CN`, the result was inactive.

For `CC1(c2ccc(Oc3ccccc3)cc2)OC(=O)N(Nc2ccccc2)C1=O` (centres undefined), the result was inactive.

For the compound `CCCN(CCC)c1c([N+](=O)[O-])cc(C(F)(F)F)cc1[N+](=O)[O-]`, the outcome was inactive.

`COc1cc(OC)nc(NC(=O)NS(=O)(=O)c2cc(NC=O)ccc2C(=O)N(C)C)n1`: the result was inactive.

For the compound `O=S(=O)(O)C(F)(F)C(F)(F)C(F)(F)C(F)(F)C(F)(F)C(F)(F)C(F)(F)C(F)(F)F`, the AC50 was 32 µM (active) [middle of 4 runs] and the result was inactive.

Turning to `N#Cc1c(Cl)c(Cl)c(Cl)c(C#N)c1Cl`, the AC50 was 1.69 µM (active).

`O=[N+]([O-])c1c(Cl)c(Cl)c(Cl)c(Cl)c1Cl`: the result was inactive.
